The results in this text go back to PubChem BioAssay AID687001 (Broad Institute, 2013).

Molecules are shown by their SMILES. Measured potencies and affinities stand elsewhere. The source made the active and inactive calls.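 Rule for the calls: active = signal-lowering compounds whose fitted half-maximal concentration is at or below twice the top tested dose in every run; inconclusive = runs disagree, flat 30 to 70% inhibition, or poor curve fit; inactive = the rest.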

The target of this experiment is Protein S100-A4 (Homo sapiens) (UniProt P26447). As to the kind of experiment: S100A4-myosin IIA binding inhibitor potency, dose response, biochemical, fluorescence polarization, cherry-picked hits (AID 687001). The conditions noted are these: FP, S100A4/TAMRA-myosin IIA peptide binding; series mostly up to 11 µM. (In general: Polarisation of emitted light reports the rotation of a fluorescent probe.)
Sequence of Protein S100-A4 (Homo sapiens) (P26447 whole entry, looked up): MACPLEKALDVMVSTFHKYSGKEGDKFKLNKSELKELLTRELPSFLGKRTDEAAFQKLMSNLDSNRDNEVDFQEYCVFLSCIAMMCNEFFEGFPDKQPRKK
For the molecule `O=C(CN1C(=O)NC2(CCCCCCC2)C1=O)Nc1c(Cl)cccc1Cl`, the call was inactive.
In the case of `C[C@@H]1CN([C@@H](C)CO)C(=O)CCCn2cc(nn2)CO[C@H]1CN(C)S(=O)(=O)c1ccc(Oc2ccccc2)cc1`, the call was inactive.
The entry for `O=C(O)[C@@H]1[C@@H](CO)[C@@H]2Cn3c(ccc(/C=C/c4ccccc4)c3=O)[C@@H]2N1C(=O)C1CCCC1` is “inactive”; for `Cc1cccn2c(=O)c3cc(C(=O)NC4CCCCCC4)sc3nc12` it is “inactive”.
In the case of `N#C[C@@H]1[C@H](c2ccccc2C2=CCCCC2)[C@@H](CO)N1S(=O)(=O)c1cccc(F)c1`, the molecule was called inactive.
For `CC(=O)N1CC(=O)N2[C@H](CO)[C@@H](c3ccc(-c4ccc(C#N)cc4)cc3)[C@H]2C1`, the call was inactive.
With `O=C(C[C@H]1CC[C@@H]2[C@H](COC[C@@H](O)CN2C(=O)Nc2ccc(F)cc2)O1)NCCc1ccccc1`, the outcome was inactive.
As to `COCCN(C(=O)CSc1nc2ccc(OC)cc2[nH]1)c1c(N)n(Cc2ccccc2)c(=O)[nH]c1=O`, the molecule was called inactive.
The entry for `CCCCn1c(O)c(/C=C2\C=Nc3ccccc32)c(=O)[nH]c1=O` is “inactive”.
Regarding `OCCC1CN(Cc2ccc3c(c2)CCO3)CCN1Cc1ccc(F)cc1` (centres undefined), the call was inactive.
In the case of `CCCCNS(=O)(=O)c1ccc2nc(-c3cccnc3)cc(C(=O)NC(C)CC)c2c1` (centres undefined), the result was inactive.
On to `COc1ccc(C2/C=C\CN(S(=O)(=O)c3cccc4cccnc34)CC(=O)N2Cc2ccc(F)cc2)cc1` (centres undefined), for which the molecule was classed as inactive.
Turning to `CCOc1ccccc1CNC(=O)c1cc2occc2n1C`, the outcome was inactive.
Consider `COc1ccc(CN(C)C[C@H]2Oc3c(NC(=O)NC(C)C)cccc3C(=O)N([C@H](C)CO)C[C@H]2C)cc1`, for which the molecule was called inactive.
The result for `CCOc1ccc(OCCNC(=O)c2cc(C3CC3)nc3c2cnn3C(C)C)cc1` reads “inactive”; that for `CCCC(=O)Nc1ccc2c(c1)OC[C@H](C)N(CCC(F)(F)F)C[C@H](C)[C@@H](OC)CN(C)C2=O`, “inactive”.
For the molecule `Cc1ccc(S(=O)(=O)N(C)C[C@H]2Oc3ccc(NC(=O)Nc4ccccc4)cc3C(=O)N([C@@H](C)CO)C[C@H]2C)cc1`, the molecule was called inactive.
Turning to `C[C@@H]1CN([C@@H](C)CO)C(=O)Cc2cc(NC(=O)CCN3CCOCC3)ccc2O[C@@H]1CN(C)C`, the molecule was classed as inactive.
The entry for `O=C(NCCC1CCCCN1S(=O)(=O)c1ccccc1)C(=O)NCC1CCCO1` (centres undefined) is “inactive”; for `COc1cc(/C=C2\SC(=S)N(NC(=O)c3ccccc3OC)C2=O)ccc1O` it is “inactive”; for `Cc1cccc(C)c1NC(=O)CN1CCN(c2ccc(C(F)(F)F)cn2)CC1` it is “inactive”.
The entry for `Cc1ccc(C(=O)N2CCN(c3ccc4c(c3)C3CC4CCN3C(=O)OCc3ccccc3)CC2)cc1` (centres undefined) is “inactive”; for `C[C@H](CO)N1C[C@H](C)[C@H](CN(C)Cc2ccncc2)Oc2c(NC(=O)C3CC3)cccc2C1=O` it is “inactive”.
The entry for `Cc1ccccc1CNS(=O)(=O)c1c(C(=O)N2CCCC2)c(C)n(C)c1C` is “inactive”; for `CCOC(=O)[C@]12CCCC=C1N(Cc1cccc3ccccc13)C(=O)[C@H](CC(=O)NCCCN1CCCC1=O)C2` it is “inactive”; for `CC(C)NC(=O)N(C)C[C@H]1Oc2ccc(NC(=O)CCCN(C)C)cc2C(=O)N([C@H](C)CO)C[C@H]1C` it is “inactive”.
As for `O=C(/C=C/c1cc(Br)ccc1F)OCC(=O)N1CCOCC1`, the call was inactive.
Regarding `O=S(=O)(c1ccc2c(c1)CCCN2)N1CCCC2CCCCC21` (centres undefined), the result was inactive.
`CO[C@@H]1CN(C)C(=O)c2cc(NC(C)=O)ccc2OC[C@H](C)N(Cc2cncnc2)C[C@H]1C`: the molecule was classed as inactive.
Turning to `Cc1noc(C)c1NC(=O)N[C@@H]1CC[C@H](CCNC(=O)C2CCOCC2)O[C@@H]1CO`, the molecule was classed as inactive.
Turning to `C[C@H]1CN([C@@H](C)CO)C(=O)c2cc(NC(=O)NC3CCCCC3)ccc2O[C@@H]1CN(C)C(=O)Nc1ccccc1`, the molecule was classed as inactive.
The entry for `CCC1(CC)NC(=O)N(CC(=O)Nc2ccc(C)cc2C)C1=O` is “inactive”; for `Cn1cc(SCC(=O)NC2CCCC2)c2ccccc21` it is “inactive”.
On to `C#CCOCCOCCOCCNc1nc(N2CCN(C(=O)[C@H]([C@@H](C)CC)n3cc(CCCCN)nn3)CC2)nc(N2CCN(C(=O)[C@H](C)n3cc(CCC(=O)O)nn3)CC2)n1`, for which the molecule was called inactive.
With `CCCCOc1ccc(S(=O)(=O)N2CCN(c3ccc(N4CCN(CC)CC4)nn3)CC2)cc1`, the molecule was classed as inactive.
Consider `Cn1c2ccccc2c(=O)c2ccc(C#Cc3ccc(N)cc3)cc21`, for which the result was inactive.
On to `CC(=O)Cc1cc2cc([N+](=O)[O-])ccc2oc1=O`, for which the call was inactive.
Regarding `O=C(CSc1n[nH]c(-c2ccc(Br)cc2)n1)NC1CCCC1`, the molecule was classed as inactive.
`Cn1c(=O)c2sccc2n2c(CCCC(=O)N3CCN(c4ccccn4)CC3)nnc12`: the call was inactive.
